PubChem BioAssay (NCI)
About 83,000 compounds went through this panel and 20% of them were active in at least one assay; those are over-represented in the sample as a whole.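 The endpoint reported here, percent growth, reads 100 for growth as untreated, 0 for no net growth and -100 for all cells dead.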 A number with no mark means an inactive call. Calls of active or inactive are those of the source. How the source made its calls: active means growth percent below 10; inactive means the rest.

Legend:
Assay in all cases: NCI-60 one-dose screen, 48 h (100 = growth as untreated, 0 = no growth, -100 = all killed)
Settings in all cases: 10 µM unless noted
SK-MEL-2 melanoma = test system: SK-MEL-2 melanoma
EKVX NSCLC = test system: EKVX NSCLC
SN12C renal = test system: SN12C renal
UO-31 renal = test system: UO-31 renal
TK-10 renal = test system: TK-10 renal
ACHN renal = test system: ACHN renal
CAKI-1 renal = test system: CAKI-1 renal
A498 renal = test system: A498 renal
CCRF-CEM leukemia = test system: CCRF-CEM leukemia
MOLT-4 leukemia = test system: MOLT-4 leukemia

| Compound | growth (SK-MEL-2 melanoma) | growth (EKVX NSCLC) | growth (SN12C renal) | growth (UO-31 renal) | growth (TK-10 renal) | growth (ACHN renal) | growth (CAKI-1 renal) | growth (A498 renal) | growth (CCRF-CEM leukemia) | growth (MOLT-4 leukemia) |
| --- | --- | --- | --- | --- | --- | --- | --- | --- | --- | --- |
| O=C1c2cccc(NCCN=Cc3ccccc3O)c2C(=O)c2c(NCCN=Cc3ccccc3O)cccc21 | 46.5% | 39.8% | 44.5% | -4.5% (active) | 22.5% | 15.4% | 27.6% | 50.7% | 3.44% (active) | 15% |
| COC(=O)c1cc2c(/C=C3/NC(=S)NC3=O)coc2n1C | 107% | 93.4% | 118% | 50% | 89.9% | 95.2% | 74.4% | 99.6% | 85.2% | 99.9% |
| COC(=O)CC1=C(c2ccc([N+](=O)[O-])cc2)CCC1=O | 103% | 94.5% | 103% | 80.5% | 107% | 102% | 99.8% | 69.5% | 95.3% | 104% |
| O=[N+]([O-])c1ccc(N=Nc2c(Cl)cc(O)cc2Cl)cc1 | -19.1% (active) | 1.71% (active) | 0.728% (active) | -31.5% (active) | 9.62% (active) | 1.34% (active) | -11.9% (active) | -26.4% (active) | 8.97% (active) | -19% (active) |
| CN1CCN(CCCOc2ccc3ncnc(Nc4ccc(OCc5cccc(F)c5)c(Cl)c4)c3c2)CC1 | -40.1% (active) | 30.7% | 3.1% (active) | -4.76% (active) | -18% (active) | -50.7% (active) | -62.5% (active) | 26.1% | 2.72% (active) | -12.8% (active) |
| C(=C1c2ccccc2-c2ccccc21)c1ccncc1 | 42.9% | 59.5% | 51.2% | 49.5% | 64.6% | 71.5% | 29.6% | 62% | 59.3% | 39.5% |
| CC(=O)OC1Oc2cc(C)c(C)cc2-c2oc(=O)c(-c3ccccc3)cc21 (stereo not given) | 17.3% | 40.5% | 43.6% | 16.5% | 13.9% | 34% | 24.8% | -1.55% (active) | -37.8% (active) | -20.4% (active) |
| O=C(COc1cccc(/C=C2\Oc3ccc4ccccc4c3C2=O)c1)c1ccc(Cl)cc1 | 57.5% | 92.8% | 91.2% | -7.73% (active) | 115% | 96.8% | 83% | 132% | 25.3% | 74% |
| O=C(O)CCNS(=O)(=O)c1ccc(-c2ccccc2)cc1 | 0.624% (active) | 91.6% | 95% | 92.8% | 136% | 97.9% | 104% | 115% | 111% | 118% |
| O=C(Oc1ccccc1)C(Br)C(Br)c1ccccc1 (stereo not given) | 95.3% | 136% | 109% | 93.3% | 83% | 78.2% | -66.7% (active) | 91.3% | -28.7% (active) | 7.62% (active) |
| COC(=O)C1(NC(=O)CNC(=O)OCc2ccccc2)CCCC1 | 102% | 98.2% | 95.4% | 93.1% | 99.9% | 105% | 100% | 96.9% | 101% | 111% |
| COc1cc(/C=C\C(C)=N\Nc2ccccc2)ccc1O | 92.5% | 94.1% | 92.6% | 66% | 94.5% | 97.6% | 82.3% | 110% | 30.7% | 70.9% |
| CCSc1ncc(Br)c(Sc2nc(N)nc3nc[nH]c23)n1 | 73.1% | 36.7% | 80.9% | 70% | 72.7% | 77.6% | 57.7% | 95.9% | 12.5% | 3.06% (active) |
| COc1ccc(CNC(=O)c2c(C)n([O-])c3cc(F)c(F)cc3[n+]2=O)cc1 | 88.1% | 89.2% | 95.2% | -32.4% (active) | 102% | 98.7% | 152% | 95.1% | 90.8% | 97% |
| O=C(COc1ccc(/C=C2\Oc3ccc4ccccc4c3C2=O)cc1)c1ccc(Cl)cc1 | 73.8% | 103% | 98.9% | 5.25% (active) | 114% | 107% | 98.8% | 155% | -26.9% (active) | 33.8% |
| COC(=O)c1cc2oc(/C=N\NC(=O)c3cc4oc(C)c(C)c4[nH]3)cc2[nH]1 | 109% | 91.6% | 120% | 94.7% | 132% | 104% | 80.5% | 115% | 83.7% | 82.1% |
| NS(=O)(=O)c1ccc(-n2ncc3c(N/N=C/c4ccccc4)ncnc32)cc1 | 70.5% | 108% | 93% | 68.8% | 93.6% | 94.7% | 53.4% | 111% | 84.6% | 71.4% |
| CC(=O)OCC(=O)[C@@]1(O)CC[C@H]2[C@@H]3CCC4=CC(=O)CC[C@]4(C)[C@@]3(F)[C@@H](O)C[C@@]21C | 104% | 88.8% | 84.2% | 82.5% | 99.2% | 98.5% | 115% | 103% | 71.7% | 90.2% |
| COC(=O)[C@H]1[C@H]2C[C@@H]3c4[nH]c5cc(OC)ccc5c4CCN3C[C@H]2C[C@@H](OC(=O)/C=C/c2cc(OC)c(OC)c(OC)c2)[C@@H]1OC | 66.2% | 90.4% | 63.3% | 69.2% | 46.4% | 68.5% | 30.9% | 81.7% | 5.36% (active) | 8.49% (active) |
| Nc1ccc2c(c1)Cc1cc(Cl)c(Cl)cc1-2 | 47.5% | 48% | 57.2% | 63.6% | 101% | 66.8% | 65.4% | 60.1% | 32.2% | 70.2% |
